# Measurements taken from the supplement of paper PMC8728848.
# Many of the other results were omitted from the sample, so the strongest signals are more common in it than they were.
# Key:
# Assay in all cases: glycan array binding signal (z-score within array); higher = stronger binding
# Conditions in all cases: glycan notation: IUPAC condensed, linker removed
# [1] = target: Fuc(a1-2)Gal(b1-3)GalNAc(a1-3)[Fuc(a1-2)]Gal(b1-4)Glc
# How it was run: (§1)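 The binding signal is a Z-score computed within each array. Data were drawn from 3228 arrays in the Consortium for Functional Glycomics database, restricted to those with a known protein sequence. Scores were averaged over arrays of the same protein sequence at different concentrations or buffers, and over linkers, and negative values can be taken as non-binding.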
# [2] = target: Fuc(a1-2)Gal(b1-3)GlcNAc(b1-3)GalNAc
# How it was run: as §1
# [3] = target: Fuc(a1-2)Gal(b1-4)GlcNAc(b1-2)Man(a1-3)[Fuc(a1-2)Gal(b1-4)GlcNAc(b1-2)Man(a1-6)]Man(b1-4)GlcNAc(b1-4)[Fuc(a1-6)]GlcNAc
# How it was run: as §1
# [4] = target: Fuc(a1-2)Gal(b1-4)GlcNAc6S
# How it was run: as §1
# [5] = target: Fuc(a1-2)[Gal(a1-3)]Gal(b1-3)GalNAc(b1-3)Gal(a1-4)Gal(b1-4)Glc
# How it was run: as §1
# [6] = target: Fuc(a1-2)[Gal(a1-3)]Gal(b1-3)GlcNAc(b1-6)GalNAc
# How it was run: as §1
# [7] = target: Fuc(a1-2)[Gal(a1-3)]Gal(b1-4)GlcNAc(b1-2)Man(a1-3)[Fuc(a1-2)[Gal(a1-3)]Gal(b1-4)GlcNAc(b1-2)Man(a1-6)]Man(b1-4)GlcNAc(b1-4)GlcNAc
# How it was run: as §1
# [8] = target: Fuc(a1-2)[Gal(a1-3)]Gal(b1-4)GlcNAc(b1-6)GalNAc
# How it was run: as §1
# [9] = target: Fuc(a1-2)[GalNAc(a1-3)]Gal(b1-3)GlcNAc
# How it was run: as §1
# [10] = target: Fuc(a1-2)[GalNAc(a1-3)]Gal(b1-4)GlcNAc(b1-2)Man(a1-3)[Fuc(a1-2)[GalNAc(a1-3)]Gal(b1-4)GlcNAc(b1-2)Man(a1-6)]Man(b1-4)GlcNAc(b1-4)GlcNAc
# How it was run: as §1
# [11] = target: Fuc(a1-2)[GalNAc(a1-3)]Gal(b1-4)[Fuc(a1-3)]GlcNAc(b1-3)GalNAc
# How it was run: as §1
# [12] = target: Fuc(a1-3)GlcNAc
# How it was run: as §1
# [13] = target: Fuc(a1-3)[Gal(b1-4)]GlcNAc(b1-4)Gal(b1-4)[Fuc(a1-3)]GlcNAc
# How it was run: as §1
# [14] = target: Fuc(a1-3)[Gal(b1-4)]GlcNAc(b1-6)[Gal(b1-3)GlcNAc(b1-3)]Gal(b1-4)Glc
# How it was run: as §1
# [15] = target: Gal(a1-4)Gal(b1-4)GlcNAc
# How it was run: as §1
# [16] = target: Gal(b1-3)Gal(b1-4)GlcNAc(b1-2)Man(a1-3)[Gal(b1-3)Gal(b1-4)GlcNAc(b1-2)Man(a1-6)]Man(b1-4)GlcNAc(b1-4)GlcNAc
# How it was run: as §1
# [17] = target: Gal(b1-3)GlcNAc(b1-3)Gal(b1-4)GlcNAc(b1-2)Man(a1-3)[Gal(b1-3)GlcNAc(b1-3)Gal(b1-4)GlcNAc(b1-2)Man(a1-6)]Man(b1-4)GlcNAc(b1-4)GlcNAc
# How it was run: as §1
# [18] = target: Gal(b1-3)[Fuc(a1-4)]GlcNAc(b1-6)GalNAc
# How it was run: as §1
# [19] = target: Gal(b1-3)[Neu5Ac(a2-6)]GalNAc
# How it was run: as §1
# [20] = target: Gal(b1-4)GlcNAc(b1-2)Man(a1-3)[Gal(b1-4)GlcNAc(b1-2)Man(a1-6)]Man(b1-4)GlcNAc(b1-4)GlcNAc
# How it was run: as §1
# [21] = target: Gal(b1-4)GlcNAc(b1-2)Man(a1-3)[Gal(b1-4)GlcNAc(b1-2)Man(a1-6)][Gal(b1-4)GlcNAc(b1-4)]Man(b1-4)GlcNAc(b1-4)[Fuc(a1-6)]GlcNAc
# How it was run: as §1
# [22] = target: Gal(b1-4)GlcNAc(b1-2)Man(a1-6)[Man(a1-3)]Man(b1-4)GlcNAc(b1-4)GlcNAc
# How it was run: as §1
# [23] = target: Gal(b1-4)GlcNAc(b1-2)[Gal(b1-4)GlcNAc(b1-4)]Man(a1-3)[Gal(b1-4)GlcNAc(b1-2)[Gal(b1-4)GlcNAc(b1-6)]Man(a1-6)]Man(b1-4)GlcNAc(b1-4)GlcNAc
# How it was run: as §1
# [24] = target: Gal(b1-4)GlcNAc(b1-2)[Gal(b1-4)GlcNAc(b1-6)]Man(a1-6)[GlcNAc(b1-4)][Gal(b1-4)GlcNAc(b1-2)Man(a1-3)]Man(b1-4)GlcNAc(b1-4)GlcNAc
# How it was run: as §1
# [25] = target: Gal(b1-4)GlcNAc(b1-3)Gal(b1-4)GlcNAc(b1-3)Gal(b1-4)GlcNAc(b1-3)Gal(b1-4)GlcNAc(b1-2)[Gal(b1-4)GlcNAc(b1-3)Gal(b1-4)GlcNAc(b1-3)Gal(b1-4)GlcNAc(b1-3)Gal(b1-4)GlcNAc(b1-6)]Man(a1-6)[Gal(b1-4)GlcNAc(b1-3)Gal(b1-4)GlcNAc(b1-3)Gal(b1-4)GlcNAc(b1-3)Gal(b1-4)GlcNAc(b1-2)Man(a1-3)]Man(b1-4)GlcNAc(b1-4)[Fuc(a1-6)]GlcNAc
# How it was run: as §1
# [26] = target: Gal(b1-4)GlcNAc(b1-3)Gal(b1-4)GlcNAc(b1-3)Gal(b1-4)GlcNAc(b1-3)Gal(b1-4)GlcNAc(b1-3)Gal(b1-4)GlcNAc(b1-2)Man(a1-3)[Gal(b1-4)GlcNAc(b1-3)Gal(b1-4)GlcNAc(b1-3)Gal(b1-4)GlcNAc(b1-3)Gal(b1-4)GlcNAc(b1-3)Gal(b1-4)GlcNAc(b1-2)Man(a1-6)]Man(b1-4)GlcNAc(b1-4)GlcNAc
# How it was run: as §1
# [27] = target: Gal(b1-4)GlcNAc(b1-3)Gal(b1-4)GlcNAc(b1-3)Gal(b1-4)GlcNAc(b1-3)Gal(b1-4)GlcNAc(b1-3)Gal(b1-4)GlcNAc(b1-2)Man(a1-3)[Gal(b1-4)GlcNAc(b1-3)Gal(b1-4)GlcNAc(b1-3)Gal(b1-4)GlcNAc(b1-3)Gal(b1-4)GlcNAc(b1-3)Gal(b1-4)GlcNAc(b1-2)Man(a1-6)]Man(b1-4)GlcNAc(b1-4)[Fuc(a1-6)]GlcNAc
# How it was run: as §1
binder,measurement,setting,value
"Gal 9 (Homo sapiens), O00182 (protein) MAFSGSQAPYLSPAVPFSGTIQGGLQDGLQITVNGTVLSSSGTRFAVNFQTGFSGNDIAFHFNPRFEDGGYVVCNTRQNGSWGPEERKTHMPFQKGMPFDLCFLVQSSDFKVMVNGILFVQYFHRVPFHRVDTISVNGSVQLSYISFQNPRTVPVQPAFSTVPFSQPVCFPPRPRGRRQKPPGVWPANPAPITQTVIHTVQSAPGQMFSTPAIPPMMYPHPAYPMPFITTILGGLYPSKSILLSGTVLPSAQRFHINLCSGNHIAFHLNPRFDENAVVRNTQIDNSWGSEERSLPRKMPFVRGQSFSVWILCEAHCLKVAVDGQHLFEYYHRLRNLPTINRLEVGGDIQLTHVQT",glycan array binding signal (z-score),[1],-0.317
same,glycan array binding signal (z-score),[2],-0.3
same,glycan array binding signal (z-score),[3],-0.322
same,glycan array binding signal (z-score),[4],0.06
same,glycan array binding signal (z-score),[5],-0.307
same,glycan array binding signal (z-score),[6],-0.233
same,glycan array binding signal (z-score),[7],0.9
same,glycan array binding signal (z-score),[8],-0.307
same,glycan array binding signal (z-score),[9],0.055
same,glycan array binding signal (z-score),[10],4.39
same,glycan array binding signal (z-score),[11],-0.288
same,glycan array binding signal (z-score),[12],-0.32
same,glycan array binding signal (z-score),[13],-0.303
same,glycan array binding signal (z-score),[14],-0.236
same,glycan array binding signal (z-score),[15],-0.299
same,glycan array binding signal (z-score),[16],6
same,glycan array binding signal (z-score),[17],4.53
same,glycan array binding signal (z-score),[18],-0.282
same,glycan array binding signal (z-score),[19],-0.315
same,glycan array binding signal (z-score),[20],2.94
same,glycan array binding signal (z-score),[21],-0.269
same,glycan array binding signal (z-score),[22],0.09
same,glycan array binding signal (z-score),[23],4.71
same,glycan array binding signal (z-score),[24],3.87
same,glycan array binding signal (z-score),[25],9.56
same,glycan array binding signal (z-score),[26],4.95
same,glycan array binding signal (z-score),[27],4.2
